The record followed here is PubChem BioAssay (NCI).

About 79,000 compounds went through this panel and 15% of them were active in at least one assay; those are over-represented in the sample as a whole. Unmarked numbers belong to inactive results. The source made the active and inactive calls. Cut-off read from the data, not from the text of the source: active = growth inhibition above about 70%; inactive = the rest.

The nature of this experiment: NCI Yeast Anticancer Drug Screen. Data for the mec2-1 strain (AID 157). The conditions noted are these: S. cerevisiae mec2-1 strain, at 50.0 µM, hits give high values. Summed up:
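Compounds were applied to mec2-1 yeast cells. Their growth was then compared with that of vehicle-treated cultures to give growth inhibition.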
Take `CC(C)N=C(NC(C)C)SCCCCCCSC(=NC(C)C)NC(C)C`: the growth inhibition was -17.2%.
With `CCCCCOC(=S)SSSC(=S)OCCCCC` the figure was 4.7%.
With `CCCCCCCCCCCCCCCC[N+](C)(C)CC(=O)O` the figure was 1.2%; with `Cc1cc(C)c([O-])c(-[n+]2c(-c3ccccc3)cc(-c3ccccc3)cc2-c2ccccc2)c1`, 92.5% (active); with `CC(=O)NNc1ccc(Cl)cc1[N+](=O)[O-]`, 25.3%.
To `O=C(NC(=Nc1ccccc1)SCCSC(=Nc1ccccc1)NC(=O)c1ccccc1)c1ccccc1` belongs 79.9% (active); to `CN(C)CCCNc1ccc(O)c2c1C(=O)c1ccccc1C2=O`, 87.8% (active).
With `COC(=O)C(=O)C(/C=N/C(=S)NCCc1ccc(OC)c(OC)c1)=C(/O)c1ccc([N+](=O)[O-])cc1`, the growth inhibition is -7.95%.
`CCCC(=O)OCC1CC2C=CC1C2` (stereo not given): the growth inhibition is -7.65%.
As to `CN(NC(=O)/C(=C/c1cc(Cl)cc(Cl)c1O)NC(=O)c1ccccc1)c1cnn(-c2ccccc2)c(=O)c1Cl`, the growth inhibition is 39.2%.
With `CC(C)N(C(=O)CC1(O)CCCCC1)C(C)C` the figure was -11.9%; with `COC(=O)C1C(c2ccccc2)=N[C@@H](c2ccccc2)[C@H]1C(=O)OC` (stereo not given in full), -2.15%.
To `O=C1C(=Cc2ccccc2O)N=C(c2ccccc2)N1n1c(-c2ccccc2)nc2ccccc2c1=O` belongs 49.2%; to `CCOc1ccc2c(c1)[n+]([O-])c(-c1ccc([N+](=O)[O-])cc1)c(N)[n+]2[O-]`, 80.5% (active); to `O=C(NCCCNCCCCNCCCNC(=O)c1cc(-c2ccccc2)nc2ccccc12)c1cc(-c2ccccc2)nc2ccccc12`, 93.2% (active).
As to `CC1=C(C(=O)Nc2cccc3ccccc23)C(c2cccc([N+](=O)[O-])c2)C(C(=O)Nc2cccc3ccccc23)=C(C)N1`, the growth inhibition is 60.2%.
To `O=C1OC(c2ccc(O)cc2)Sc2ccccc21` (stereo not given) belongs 74.2% (active); to `CC(C)(C)c1ccc(-c2nc3ccccc3c(=O)o2)cc1`, 53.1%.
With `O=C(N/C(=C/c1ccc(Cl)cc1Cl)c1nc2ccccc2s1)c1ccccc1` the figure was 97.7% (active); with `O=C(O)C/C(=C\c1ccco1)C(=O)O`, -11.5%.
For `CN(C)Cc1cc(N=Nc2ccc(Cl)c(Cl)c2)ccc1O`, the growth inhibition is 64.4%.
`CC(=O)OC1C(O)C(C)OC(OC(=O)C2CCC3C(C2)OC2(CC(OC(=O)/C=C/c4ccccc4)C(C)CO2)C32CO2)C1OC1OC(C)C(O)C(O)C1O` (stereo not given): the growth inhibition is 89.9% (active).
With `O=C1c2ccccc2C(=O)c2c(/C=C\N3CCCCC3)ccnc21`, the growth inhibition was 92.4% (active).
To `CCN(CC)c1ccc(NC(CC(O)c2ccccc2)c2ccccc2)cc1` (stereo not given) belongs 5.8%; to `CCOC(=O)Nc1nc2ccc(SC#N)cc2s1`, 64.8%; to `CSC(SC)C(SC)SC`, -5.4%.
As to `N#CC(C(=O)C(=O)Nc1ccc(Cl)cc1)c1c(Cl)cccc1Cl` (stereo not given), the growth inhibition was 7.5%.
Consider `CN(/N=C\c1cccc([N+](=O)[O-])c1)C(c1cccc([N+](=O)[O-])c1)N(C)/N=C/c1cccc([N+](=O)[O-])c1` (stereo not given), for which the growth inhibition is 48.4%.
For `Oc1cc(Br)cc2cc(Br)cnc12`, the growth inhibition was 89.5% (active).
With `COc1ccccc1C(C)c1ccc2ccccc2c1C(=O)O` (stereo not given), the growth inhibition was 94% (active).
As for `Cc1ccnc2[nH]c3ccccc3c(=O)c12`, the growth inhibition is 69.5%.
To `COc1cc(OC)c(/C=C\c2ccnc3ccccc23)c(OC)c1` belongs 86.3% (active).
With `COC(=O)C1(COCc2ccccc2)CCCC2OC21` (stereo not given) the figure was -5.2%.
In the case of `O=[N+]([O-])/C(=C\c1cccs1)c1ccccc1`, the growth inhibition is 99.7% (active).
Consider `Cc1cc(C(O)(c2cc(C)c(O)c(C(=O)O)c2)c2cc(C)c(O)c(C(=O)O)c2)cc(C(=O)O)c1O`, for which the growth inhibition is -18%.
For the molecule `CC(C)C(C)(C(=O)O)C(C)C`, the growth inhibition was 2.1%.
To `CN(Cc1cc(Cl)cc(Cl)c1)CC(C(=O)c1ccccc1)c1ccccc1` (stereo not given) belongs 96.5% (active); to `O=c1[nH]c(Cc2ccccc2)nc2c1sc1nc3ccccc3n12`, -1.95%; to `CC(NNC(=S)N1CCCC1)c1cccnn1` (stereo not given), 92.3% (active).
With `Cc1ccc2c(c1)C(O)(c1ccccc1)CCS2` (stereo not given) the figure was 77.2% (active).
